High-throughput results deposited in PubChem by Broad Institute.
aSyn 5UTR act: Activators via SNCA 5'UTR binding, MLPCN. alpha-synuclein 5'UTR reporter, activators screen. activity score, % (tested at 7.5 µM), hits read low. 300,000 compounds, 7.1% hits. AID 1814, 2009; in the data active = activity score below about -60%
Numbers without * were called inactive. This excerpt belongs to a sample that is enriched for hits.

Cc1nn(Cc2c(F)c(F)c(F)c(F)c2F)c(C)c1NC(=O)c1ccc(COc2cc(Cl)ccc2Cl)cc1 was read as aSyn 5UTR act -133*.
Screening Cc1ccc2c(c1)C1CN(C)CCC1N2C(=O)Nc1ccc(Cl)cc1 (configuration not stated) returned aSyn 5UTR act -66*.
`CN1CCN(C(=O)c2cc(-c3ccccc3)on2)CC1` gave aSyn 5UTR act -80*.
For COc1ccc2nc3sc(C(=O)NCc4cccs4)c(N)c3cc2c1 the results were aSyn 5UTR act -97*.
Screening COc1ccc2oc(=N)c(C(=O)Nc3ccc(F)cc3)cc2c1 returned aSyn 5UTR act -97*.
Screening O=C(Nc1nc2ccc(F)cc2s1)c1ccc(N2CCCC2=O)cc1 returned aSyn 5UTR act -155*.
Cc1ccc(NC(=O)Nc2cccs2)c(Cl)c1 was read as aSyn 5UTR act -201*.
Screening Cn1nc(OC(=O)Nc2ccccc2)cc1C(F)(F)F returned aSyn 5UTR act -123*.
Screening COc1ccc(NC(=O)Nc2cccc(C)n2)cc1 returned aSyn 5UTR act -201*.
For Cc1ccc2oc(Nc3nc(C)cc(C)n3)nc2c1 the results were aSyn 5UTR act -163*.
CCCC(=O)Nc1ccc(C(=O)/C=C/c2ccc(SC)cc2)cc1 was read as aSyn 5UTR act -70*.
`Cn1c(C(=O)NCC2CCCO2)cc2oc3ccccc3c21` (configuration not stated) gave aSyn 5UTR act -188*.
For CCOC(=O)c1cn2nc(Oc3ccccc3)ccc2n1 the results were aSyn 5UTR act -149*.
Screening Cc1ccccc1OCCCn1c(=O)sc2ccccc21 returned aSyn 5UTR act -130*.
`O=C(Cc1ccccc1F)Nc1ccc2c(c1)CCC2` gave aSyn 5UTR act -169*.
`CC(=O)c1csc(Nc2ccccc2Cl)n1` gave aSyn 5UTR act -121*.
`O=c1c2ccccc2oc2ccc(-c3ccc4[nH]ccc4c3)cc12` gave aSyn 5UTR act -154*.
N#Cc1ccc(-c2csc(NC3=NCCCCC3)n2)cc1 was read as aSyn 5UTR act -73*.
For O=C1NC(c2ccccc2)=N/C1=C/c1ccco1 the results were aSyn 5UTR act -270*.
COc1ccccc1OCCNC(=O)c1cc(F)c(F)cc1Cl was read as aSyn 5UTR act -76*.
Screening O=C(/C=C/c1ccccc1Cl)c1ccc(O)cc1 returned aSyn 5UTR act -360*.
Screening Cc1cc(C)nc(NC(=O)CSc2nc3ccccc3s2)n1 returned aSyn 5UTR act -203*.
COc1ccc(S(=O)(=O)N2c3cc(Cl)ccc3Oc3nc4ccccc4nc32)cc1 was read as aSyn 5UTR act 100.
`CCOC(=O)c1cnn(-c2ccccn2)c1N` gave aSyn 5UTR act -116*.
Fc1ccc(CSc2nc3ccccc3[nH]2)cc1 was read as aSyn 5UTR act -155*.
O=C(N/N=C\c1ccc([N+](=O)[O-])s1)c1cncc(Br)c1 was read as aSyn 5UTR act 77.
Screening COc1ccc(C(=O)Nc2cccc(-c3ccc(N4CCOCC4)nn3)c2)cc1 returned aSyn 5UTR act -69*.
`C=CCc1c(C)[nH]c2ccc(C)cc2c1=O` gave aSyn 5UTR act -86*.
For C=CCn1c(SCc2cc(C(C)=O)ccc2OCC)nc2ccccc2c1=O the results were aSyn 5UTR act 104.
`O=C(Nc1nc2ccc([N+](=O)[O-])cc2s1)C1CCCO1` (configuration not stated) gave aSyn 5UTR act -153*.
Screening Cc1ccc(CNC(=O)Cc2cccs2)cc1 returned aSyn 5UTR act -70*.
Screening O=C(NC1CCCCC1)c1ccc([N+](=O)[O-])o1 returned aSyn 5UTR act -79*.
CC(=O)Oc1ccccc1/C=C/c1ccc2ccccc2[n+]1C was read as aSyn 5UTR act -62*.
COc1ccc(-c2nnc(NC(=O)c3cccs3)s2)c(OC)c1 was read as aSyn 5UTR act -76*.
`CC(C)CCNC(=O)c1ccc(Cl)c(N)c1` gave aSyn 5UTR act -81*.
For Cc1ccc(C(=O)N2c3ccccc3CC2C)o1 (configuration not stated) the results were aSyn 5UTR act -92*.
`NC(=O)[C@@H]1CCCN1C(=O)c1ccc2oc(CCc3ccccc3)nc2c1` gave aSyn 5UTR act -63*.
For COc1cccc2sc(N3CCN(C(=O)c4ccc([N+](=O)[O-])o4)CC3)nc12 the results were aSyn 5UTR act -110*.
Screening CC1=NN(c2ccccc2)C(=O)C1N=Nc1cccc(O)c1 (configuration not stated) returned aSyn 5UTR act -138*.
`COc1cc(NC(=O)c2c(F)cccc2F)nc(OC)n1` gave aSyn 5UTR act -117*.
CCOC(=O)c1ccc(NC(=S)Nc2ccccc2)cc1 was read as aSyn 5UTR act -147*.
`CCOC(=O)c1c(C)nc(-c2ccccc2)nc1N` gave aSyn 5UTR act -120*.
CCOC(=O)/C(C#N)=C/c1cc2ccccc2nc1Cl was read as aSyn 5UTR act -80*.
`FC(F)(F)c1cc(-c2ccccn2)nc2cc(-c3ccccc3)nn12` gave aSyn 5UTR act -78*.
For COc1ccc(/C=C/c2nnc(NC(C)=O)s2)cc1 the results were aSyn 5UTR act -117*.
Screening CC(=O)NC1Sc2ccccc2N=C1c1ccccc1 (configuration not stated) returned aSyn 5UTR act -181*.
For CN(c1ccccc1)S(=O)(=O)c1cccc(NC(=O)c2cc3ccccc3oc2=O)c1 the results were aSyn 5UTR act -106*.
CC(C)(C)c1cnnn1-c1ccc(NC(=O)c2ccc3c(c2)OCO3)cc1 was read as aSyn 5UTR act -86*.
Screening C/C(=N\N=c1/sc2ccccc2n1C)c1ccccn1 returned aSyn 5UTR act -122*.
For Cc1ccc(-n2nc3ccc(NC(=O)c4cccc([N+](=O)[O-])c4C)cc3n2)cc1 the results were aSyn 5UTR act -66*.
`O=C(Nc1ccc2ncccc2c1)c1ccccc1Br` gave aSyn 5UTR act -297*.
Cn1ncc(Cl)c(Oc2ccc(Cl)cc2)c1=O was read as aSyn 5UTR act -73*.
For Cc1nnc(SCC(=O)Nc2nsc(-c3ccc(C(C)(C)C)cc3)n2)s1 the results were aSyn 5UTR act -70*.
For Oc1ccc(/C(Cc2ccc3ccccc3n2)=N\Nc2ccccc2)c(O)c1 the results were aSyn 5UTR act -90*.
COc1ccccc1CCC(=O)Nc1nc2ccccc2[nH]1 was read as aSyn 5UTR act -223*.
Screening N/C(=N\OC(=O)C1CCCCC1)c1ccc(Br)cc1 returned aSyn 5UTR act -217*.
`OCC#CCSc1nnc(-c2ccc(Br)cc2)o1` gave aSyn 5UTR act -87*.
CC(C)c1ccc(NC(=O)C(=O)C2C(=O)Nc3ccccc32)cc1 (configuration not stated) was read as aSyn 5UTR act -101*.
Screening S=C(Nc1ccc2c(c1)OCO2)Nc1ccc2c(c1)OCO2 returned aSyn 5UTR act -107*.
COc1ccc(OCC(=O)Nc2ccccc2O)cc1 was read as aSyn 5UTR act -160*.
`O=C(Nc1cccc(-c2csc(Nc3ccc(Cl)cc3)n2)c1)c1cc([N+](=O)[O-])cc(C(F)(F)F)c1` gave aSyn 5UTR act -72*.
Screening O=C(c1ccc(-c2cccc(C(F)(F)F)c2)o1)N1CCOCC1 returned aSyn 5UTR act -71*.
`Cc1ccc(C(=O)Nc2ccc3c(c2)OCO3)cc1S(=O)(=O)N1CCCC1` gave aSyn 5UTR act -114*.
Screening COc1ccc2nc(NC(=O)C3CCN(C(=O)c4ccco4)CC3)sc2c1 returned aSyn 5UTR act -73*.
